# Screening data: PubChem BioAssay, National Center for Advancing Translational Sciences (NCATS)
# Rows were chosen to be rich in hits. Some 18% of all compounds tested hit in one or more screens of this group.
# TDP1 cell noCPT: qHTS for Inhibitors of human tyrosyl-DNA phosphodiesterase 1 (TDP1): qHTS in cells in absence of CPT | DT40 Tdp1-/- hTDP1 cells, no CPT, ATP luminescence, 48 h | Potency, µM (titrated, usually from 46.2 µM), usual class: inhibitors | 420,000 compounds, 15% hits | AID 686978, 2013; further: nearly all actives have a fitted effect of over 55% in size
#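 Seeded 400 DT40-hTDP1 cells/well (vehicle DMSO, no 20 nM CPT); pinned compounds; ≥48 hr at 37 °C; CellTiter-Glo luminescence as viability measure.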
# PLK1 PBD block: inhibitors of human PLK1 polo-box domain binding; Plk1 PBD binding of FITC phosphopeptide, fluorescence polarization; Potency, µM, most hits filed as inhibitors; 360,000 compounds, 2.8% hits; further: series mostly up to about 57 µM; nearly all actives have a fitted effect of over 65% in size
# TDP1 inh: TDP1 (human) enzyme inhibition | Q9NUW8 | recombinant TDP1, AlphaScreen DNA substrate cleavage | Potency, µM (top dose mostly 130 µM), actives largely listed as inhibitors | 350,000 compounds, 0.28% hits; further: nearly all actives have a fitted effect of over 40% in size
# Target sequence (Q9NUW8 whole entry, looked up): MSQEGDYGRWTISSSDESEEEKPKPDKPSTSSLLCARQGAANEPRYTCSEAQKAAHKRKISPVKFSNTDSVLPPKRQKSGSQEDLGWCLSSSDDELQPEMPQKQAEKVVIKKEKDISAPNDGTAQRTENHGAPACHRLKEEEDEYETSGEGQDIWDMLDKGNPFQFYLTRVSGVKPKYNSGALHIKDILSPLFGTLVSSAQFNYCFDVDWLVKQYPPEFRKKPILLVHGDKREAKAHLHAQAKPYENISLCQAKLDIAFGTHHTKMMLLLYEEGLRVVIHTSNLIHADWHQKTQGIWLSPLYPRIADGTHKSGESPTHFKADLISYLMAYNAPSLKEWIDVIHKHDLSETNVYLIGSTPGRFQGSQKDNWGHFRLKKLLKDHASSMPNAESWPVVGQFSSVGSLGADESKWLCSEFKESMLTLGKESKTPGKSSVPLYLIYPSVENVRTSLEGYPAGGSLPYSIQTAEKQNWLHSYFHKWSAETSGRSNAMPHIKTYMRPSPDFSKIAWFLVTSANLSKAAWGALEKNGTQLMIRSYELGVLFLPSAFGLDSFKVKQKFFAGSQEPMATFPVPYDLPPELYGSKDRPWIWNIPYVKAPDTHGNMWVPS
#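 Here, a 5' biotin and 3' phosphotyrosine-FITC DNA oligonucleotide reports Tdp1 activity: intact substrate bridges AlphaScreen beads, while cleavage leaves a 3' phosphate and drops signal. All incubations at room temperature.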
# GCN5L2 inh: inhibitors of human GCN5L2 histone acetyltransferase; GCN5L2 HAT assay, ThioGlo1 CoA-SH fluorescence; AID 504327; Potency, µM (highest dose often 58.9 µM), usual class: inhibitors; 390,000 compounds, 0.21% hits; Q92830
#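 ThioGlo1-coupled HAT assay: 20nM GCN5L2, 70uM acetyl-CoA, 75uM H3(1-25) peptide, pH 7.5. Fluorescence read at 340/540nm at start and after 20 min at room temperature.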
# VDR inhibitor: inhibitors of human vitamin D receptor; 400,000 compounds, 0.93% hits; P11473; Potency, µM, most hits filed as inhibitors; VDR-SRC2-3 peptide fluorescence polarization, 2 h
#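 Two reagent solutions held at 4 deg C in the dark were dispensed, compounds pinned at 23 nl, and the mixture incubated 2 h at room temperature. Read-out: fluorescence polarization of VDR–SRC2-3 peptide binding.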
# DT40 TDP1 CPT: growth inhibition of DT40 Tdp1-/-;hTDP1 cells with camptothecin (screen for TDP1 inhibitors). chicken DT40 Tdp1-/-;hTDP1 cells + 20 nM CPT, ATP luminescence, 48 h. Potency, µM (series often up to 46.2 µM), most hits filed as inhibitors. 420,000 compounds, 12% hits; further: nearly all actives have a fitted effect of over 55% in size
#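 Chicken DT40 Tdp1-/- cells complemented with human TDP1, 400 cells/well, exposed to compounds plus 20 nM camptothecin for at least 48 h at 37 C; viability read as ATP content by CellTiter-Glo luminescence.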
# Hits are given with their value; - = inactive; ? = inconclusive; . = no result shown; [ ] = dose if it differs, or a comment. The call rests on the fitted dose curve; in most records, active means well fitted curve in the direction sought with a large enough effect; inconclusive means small, poorly fitted or top-dose-only effect, or another doubt; inactive means no such curve, though single readings can be large; an effect the other way counts as inactive or inconclusive.
SMILES,TDP1 cell noCPT,PLK1 PBD block,TDP1 inh,GCN5L2 inh,VDR inhibitor,DT40 TDP1 CPT
Cc1ccc(-n2nc3c(=O)n(C(C)C(=O)NCc4ccc(Cl)cc4)nc(C)c3c2C)cc1 (stereo not drawn),-,-,-,-,-,?
COc1cc(-c2ccc(N=Nc3ccc4c(S(=O)(=O)O)cc(S(=O)(=O)O)c(N)c4c3O)c(OC)c2)ccc1N=Nc1ccc2c(S(=O)(=O)O)cc(S(=O)(=O)O)c(N)c2c1O,?,.,?,3.98µM,?,?
COC(=O)CC1C(C)(C)C(=O)C2CC3C4=CC(=O)OC(c5ccoc5)[C@]4(C)CCC3[C@@]1(C)C2=O (stereo partly drawn),-,.,-,-,-,-
COc1ccc(C2c3[nH]c4ccccc4c3CCN2C(=O)c2cc3ncccn3n2)c(F)c1 (stereo not drawn),21µM,-,-,-,-,-
CCc1ccc(CN(Cc2ccco2)c2cnc(S(C)(=O)=O)nc2C(=O)Nc2c(C)cccc2C)cc1,18.4µM,.,-,-,-,16.4µM
C=Cc1ccc(CSc2nc(-c3ccc(Cl)cc3)nc3c2Cc2c(CO)cnc(C)c2O3)cc1,23.1µM,.,-,-,-,8.2µM
O=C(COC(=O)CNC(=O)c1ccc(Br)o1)Nc1ccccc1OC(F)F,-,-,-,-,-,-
Cc1ccc(-c2nnc(Nc3ccc(C(=O)N(C)C)cc3)c3ccccc23)cc1S(=O)(=O)N(C)C,10.3µM,.,-[12.3 µM],-,-,23.1µM
CN1CCS/C1=C\C=C1/SC(=S)N(CC(=O)O)C1=O,?,-,-,-,-,-
C=CCn1c(O)c(N=NC(=S)Nc2ccc(OC)c(Cl)c2)c2ccccc21,2.6µM,-,-,-,-,4.6µM
CCOC(=O)C1(C)CCCN1C(=O)c1ccc(C(=O)OC)cc1 (stereo not drawn),-,-,.,.,.,-
Cc1nn(C)c(C)c1NC(=O)CSc1nc(Cc2ccccc2)nc2c1cnn2-c1ccccc1,?,-,.,.,-,?
CCOc1ccc(NC(=O)CCS(=O)(=O)c2cc3c4c(c2)CCN4C(=O)CC3)cc1,-,.,-,-,-,-
CC1CCCN(CCCNC(=O)c2ccc3c(c2)N(Cc2ccccc2F)C(=O)c2ccccc2S3(=O)=O)C1 (stereo not drawn),15µM,-,-,-,-,23µM
COc1ccc(Nc2nc3c(S(=O)(=O)c4ccccc4)nnn3c3ccc(Cl)cc23)cc1,9.2µM,.,-,-,-,6.5µM
COc1cc(O)c(C(CC(=O)N2CCN(c3ccccc3)CC2)c2ccc(N(C)C)cc2)c(OC)c1 (stereo not drawn),-,-,-,-,-,23.1µM
O=C(CSc1ccc([N+](=O)[O-])cc1)NNC(=O)c1ccccc1F,-,9.5µM,-,-,-,-
C[C@@H](CN1C2=NC[C@H](Cc3ccccc3)N2C[C@H]1Cc1ccc(O)cc1)NC(=O)CCC1CCCCC1,12µM,-,-,-,-,7.3µM
COCCSc1ccccc1C(=O)NCc1cccnc1,-,-,-,-,-,-
O=C(c1csnn1)N1CCC2(CC1)CCN(C(c1ccccc1)c1ccccc1)CC2,?,.,.,-,-,?
COc1ccc2c(c1)OCC(Cc1ccc(OC)c(OC)c1)C2O (stereo not drawn),?,.,-,-,-,-
CN(CCOc1ccccc1)C(=O)C1CCC(=O)N(CCc2ccc(Cl)cc2)C1 (stereo not drawn),?,-,-,-,-,?
O=C1NC(=S)S/C1=C\C=C\c1ccc([N+](=O)[O-])o1,2.31µM,21.2µM,.,-,-,1.64µM
Cc1sc(NC(=O)CS(=O)(=O)c2ccccc2)c(C(N)=O)c1C,-,-,-[0.505 µM],-,-,?
CC(C)(C)n1nc2c(c1NC(=O)C1CC(=O)N(c3ccc(Cl)cc3)C1)CS(=O)(=O)C2 (stereo not drawn),-,-,-,-,-,-
FC(F)(F)c1ccccc1Cc1c(-c2ccc(Cl)cc2)nc2c3ccccc3ccn12,25.9µM,-,.,.,.,?
COc1cc(NC(=O)c2ccc(Cl)cc2)c(OC)cc1NC(=O)CN1CCCCC1,18.4µM,29.9µM,-,-,-,?
CCC(=O)Nc1ccc(OCc2cc(C3Nc4ccccc4C(=O)N3Cc3ccccc3)ccc2OC)cc1 (stereo not drawn),.,.,-,.,.,.
C/C(=N/NC(=O)c1cc(C)[nH]n1)c1ccco1,-,-,-,-,-,-
